“And” between values parts separate entries of the source, which are not always exact repeats. Identical values can stand only once. Inconclusive results are not listed. The source holds several records for some structures; these can differ, active in one and inactive in another. The source made the active and inactive calls. How the source made its calls: active means hit-call score of the fitted dose curve at least 0.9, where 1 is the maximum; inconclusive means response in the unintended direction; inactive means score below 0.9.
How the values were obtained:
[1] = ATG_XTT_Cytotoxicity: Cytotoxicity Assessment in the Attagene TRANS-FACTORIAL HepG2 Assay (AID 2283584);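 on AC50: cells exposed to compound for 24 h before reading; active means loss of viability signal versus DMSO baseline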
In short: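 Cells: human HepG2, transiently transfected with MRTU reporter constructs. Exposure 24 h. Readout: XTT, cell number. Baseline/neg ctrl DMSO; loss-of-signal scored.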

[2] = biological target: Cellular tumor antigen p53 (Homo sapiens) (UniProt P04637); assay: TOX21_p53_BLA_p2_ratio: Tox21 HCT-116 p53 Agonism Beta-lactamase Assay, Ratio, Phase 2 (AID 2283592)
Cellular tumor antigen p53 (Homo sapiens), sequence (P04637 whole entry, looked up): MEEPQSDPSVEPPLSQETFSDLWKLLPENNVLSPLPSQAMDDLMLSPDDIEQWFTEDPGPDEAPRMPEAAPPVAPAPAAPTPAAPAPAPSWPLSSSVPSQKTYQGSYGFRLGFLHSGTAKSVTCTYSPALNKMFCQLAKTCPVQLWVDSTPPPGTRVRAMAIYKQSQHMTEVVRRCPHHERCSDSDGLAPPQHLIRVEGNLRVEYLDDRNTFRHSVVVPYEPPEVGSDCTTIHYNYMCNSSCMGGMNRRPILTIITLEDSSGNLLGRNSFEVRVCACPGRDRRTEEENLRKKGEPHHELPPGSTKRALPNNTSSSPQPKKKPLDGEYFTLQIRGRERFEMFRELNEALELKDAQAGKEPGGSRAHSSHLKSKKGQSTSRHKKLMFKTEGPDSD
In short: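 Plated HCT116 p53-bla cells (4000/well) received compound after 5 h, then 16 h at 37C/5% CO2. CCF4-AM added, 2 h RT. Ratio of 460 to 530 nm emission taken as the p53 reporter signal.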

[3] = TOX21_p53_BLA_p3_viability: Viability Assessment in the Tox21 HCT-116 p53 Agonism Beta-lactamase Assay, Phase 3 (AID 2283593);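 further: cells exposed to compound for 16 h before reading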
In short: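 HCT116 cells, 4000/well, dosed 5 h after plating by pin transfer (217-fold dilution from DMSO stock) and incubated 16 h at 37C, 5% CO2. Viability read as ATP luminescence with CellTiter-Glo after 30 min at room temperature.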

[4] = biological target: Cellular tumor antigen p53 (Homo sapiens) (UniProt P04637); assay: TOX21_p53_BLA_p3_ratio: Tox21 HCT-116 p53 Agonism Beta-lactamase Assay, Ratio, Phase 3 (AID 2283596)
In short: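 Cells were seeded at 4000/well, rested 5 h at 37C, then dosed with DMSO compound solutions (217-fold dilution) for 16 h. CCF4-AM substrate was loaded for 2 h at room temperature, and the 460/530 nm emission ratio was fitted for gain of signal versus DMSO.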

[5] = TOX21_p53_BLA_p4_viability: Viability Assessment in the Tox21 HCT-116 p53 Agonism Beta-lactamase Assay, Phase 4 (AID 2283597);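 further: hits lower the luminescence signal meaning cytotoxicity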
In short: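 Readout: ATP luminescence (CellTiter-Glo), measured 30 min after reagent addition at RT. The reagent followed a 2 h CCF4-AM incubation, and the cells had been exposed to compound for 16 h at 37C.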

[6] = biological target: Cellular tumor antigen p53 (Homo sapiens) (UniProt P04637); assay: TOX21_p53_BLA_p4_ratio: Tox21 HCT-116 p53 Agonism Beta-lactamase Assay, Ratio, Phase 4 (AID 2283601)
In short: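 HCT-116 p53 beta-lactamase reporter cells (4000/well) preincubated 5 h, then compound (217-fold dilution of DMSO stock) for 16 h at 37C. CCF4-AM substrate added 2 h at room temperature; 460/530 nm emission ratio fitted upward versus DMSO.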

[7] = biological target: Cellular tumor antigen p53 (Homo sapiens) (UniProt P04637); assay: TOX21_p53_BLA_p5_ratio: Tox21 HCT-116 p53 Agonism Beta-lactamase Assay, Ratio, Phase 5 (AID 2283599)
In short: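 HCT-116 p53-bla cells (4000/well) plated 5 h, dosed with compound (217-fold DMSO dilution) for 16 h at 37 C; CCF4-AM substrate 2 h at room temperature. Activity is the 460/530 nm emission ratio (405 nm excitation), fitted in gain-of-signal direction versus DMSO.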

[8] = TOX21_p53_BLA_p5_viability: Viability Assessment in the Tox21 HCT-116 p53 Agonism Beta-lactamase Assay, Phase 5 (AID 2283600)
In short: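 Workflow: seed 4000 cells per well, wait 5 h, add compounds (DMSO, 217-fold dilution), incubate 16 h, load CCF4-AM 2 h, add CellTiter-Glo, read luminescence after 30 min.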

[9] = TOX21_p53_BLA_p2_viability: Viability Assessment in the Tox21 HCT-116 p53 Agonism Beta-lactamase Assay, Phase 2 (AID 2283591);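 further: compound exposure lasted 16 h at 37 °C; actives lower the ATP signal meaning cytotoxicity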
In short: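 HCT116 p53-bla cells, 4000/well, dosed after 5 h plating (217-fold dilution of DMSO stocks) and incubated 16 h at 37C. Viability taken as cellular ATP by CellTiter-Glo luminescence after 30 min RT; signal loss marks cytotoxicity.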

Measured: AC50

CCCC(C)C(O)CC (stereo unspecified)
not listed: [7] | [8] | [9]
inactive: all other assays above

CC(=O)OCCCc1ccccc1
not listed: [5] | [8] | [9]
inactive: all other assays above

O=[N+]([O-])c1cccc(Cl)c1
not listed: [5] | [8] | [9]
inactive: all other assays above

CCCCCCOC(=O)C(C)C
not listed: [5] | [8] | [9]
inactive: all other assays above

Cc1cc(C)nc(NS(=O)(=O)c2ccc(N)cc2)n1
not listed: [9]
inactive: all other assays above

COc1cc(CCC(C)=O)ccc1O
inactive: [1] | [2] | [3] | [7]

O=C1OC(=O)c2c(Cl)c(Cl)c(Cl)c(Cl)c21
not listed: [9]
inactive: all other assays above

CCCCCCCCC=CCCCCCCCC1=NCCN1CCO
inactive: [2] | [7] | [8]
active: [1] 16.1 µM | [3] 77.4 µM | [4] 87.1 µM | [5] 86.4 µM | [6] 87.8 µM

N#Cc1cscn1
not listed: [7] | [9]
inactive: all other assays above

CC(C)CC(C)CC(O)CC(C)C (stereo unspecified)
not listed: [9]
inactive: all other assays above

Cc1c(Cl)cccc1[N+](=O)[O-]
not listed: [5] | [6] | [9]
inactive: all other assays above

C[Si](C)(C)O[Si](C)(C)C
not listed: [9]
inactive: all other assays above

C#CC(C)(O)CC(C)C (stereo unspecified)
inactive: [1] | [2] | [3] | [7] | [8]

CN(C)C(=O)Nc1ccc(Oc2ccc(Cl)cc2)cc1
not listed: [9]
inactive: all other assays above

CC(C)C(OC(=O)c1ccccc1)C(C)(C)COC(=O)c1ccccc1 (stereo unspecified)
not listed: [4] | [6] | [9]
inactive: all other assays above

CSc1c(Cl)c(Cl)c(Cl)c(Cl)c1Cl
active: [3] 45.9 µM
not listed: [9]
inactive: all other assays above

NC1CCCCC1N (stereo unspecified)
not listed: [4] | [9]
inactive: all other assays above

CCCCCCOC(=O)CCC
not listed: [8] | [9]
inactive: all other assays above

C=C(C)C(=O)OCCOCCOCCOC(=O)C(=C)C
not listed: [5] | [9]
inactive: all other assays above

CCCCCCCCCCCCCCN(CCO)CCO
active: [1] 28.3 µM
not listed: [7] | [9]
inactive: all other assays above

CCCCC(CC)(CO)CO
not listed: [4] | [5] | [9]
inactive: all other assays above

CCN(CC)C(=O)N(CC)CC
not listed: [6] | [7] | [9]
inactive: all other assays above

Nc1ccc2c(O)cc(S(=O)(=O)O)cc2c1
active: [2] 23.1 µM and 18.3 µM | [4] 12.9 µM | [7] 33.1 µM and 21.3 µM | [6] 46.1 µM and 16 µM
inactive: [9] | [3] | [4] | [5] | [8]

CCc1ccc(O)cc1
not listed: [1] | [6]
inactive: all other assays above

CCc1cc(C(C)(C)C)c(O)c(C(C)(C)C)c1
not listed: [1]
inactive: all other assays above

CC(=O)Nc1ccc(C(=O)CCl)cc1
inactive: [9] | [2] | [3] | [4] | [7] | [8] | [6]
active: [2] 76.7 µM | [4] 29.9 µM | [7] 20.9 µM | [6] 79.4 µM

COCCc1ccc(OCC(O)CNC(C)C)cc1 (stereo unspecified)
inactive: [1] | [2] | [4] | [7] | [6]

C/C=C(\C)C(=O)OCCc1ccccc1
inactive: [9] | [2] | [3] | [4] | [5]

C=CCCC(=O)/C=C/C1C(C)=CCCC1(C)C (stereo unspecified)
not listed: [3] | [4] | [9]
inactive: all other assays above

O=C(O)c1cccnc1C(=O)O
inactive: [1] | [4] | [7] | [8]

CC1=NN(c2ccc(S(=O)(=O)O)cc2)C(=O)C1
inactive: [1] | [2] | [4] | [7] | [8]

CC1=CC[C@@]23C[C@@H]1C(C)(C)[C@@H]2CC[C@H]3C
inactive: [1] | [8]

O=C(Nc1ccc2c(c1)Cc1ccccc1-2)C(F)(F)F
not listed: [1]
inactive: all other assays above

CC[N+](C)(CC)CC
inactive: [1] | [2] | [7] | [6]

CCCCCCC(CO)CCCC (stereo unspecified)
inactive: [1] | [2] | [4] | [7] | [6]

Nc1ccc(NCCO)c([N+](=O)[O-])c1
inactive: [1] | [2] | [5] | [7] | [6]

CCCC[O][Al]([O]CCCC)[O]CCCC
not listed: [3] | [8] | [9]
inactive: all other assays above

CCCCC1CCC(O)CC1 (stereo unspecified)
inactive: [1] | [2] | [4] | [8]
active: [7] 83.6 µM

CC(C)Nc1nc(N)nc(Cl)n1
inactive: [1] | [6]

O=C(O)CCCCCCCCCCCC(=O)O
not listed: [1] | [6]
inactive: all other assays above

CN1C(=O)c2ccccc2C1=O
not listed: [1]
inactive: all other assays above

N#Cc1ccc(CC(=O)c2cccc(C(F)(F)F)c2)cc1
inactive: [1] | [4] | [7] | [8] | [6]

C=C(C)CNCC
not listed: [3] | [8] | [9]
inactive: all other assays above

O=CN1CCOCC1
inactive: [1] | [2] | [7] | [6]

CC(=O)NCCO
inactive: [1] | [2] | [4] | [5] | [8]

CS(=O)(=O)c1ccc(C2=C(c3ccccc3)C(=O)OC2)cc1
inactive: [1] | [8] | [6]

C[C@@H]1CCN(C(=O)[C@H](CCCN=C(N)N)NS(=O)(=O)c2cccc3c2NC[C@H](C)C3)[C@@H](C(=O)O)C1
not listed: [3] | [5] | [9]
inactive: all other assays above

Cc1ccc(C)o1
inactive: [1] | [3] | [7] | [6]

OCc1ccc(Cl)cc1Cl
not listed: [3] | [9]
inactive: all other assays above

COC(=O)Nc1ccc(Cl)c(Cl)c1
not listed: [1]
inactive: all other assays above

O=C(O)c1cc(C(=O)O)cc([N+](=O)[O-])c1
inactive: [1] | [6]

C=CC(=O)OCCC#N
inactive: [1] | [3] | [7] | [8] | [6]

COc1ccc(N=Nc2cc(C)c(N=Nc3ccc(S(=O)(=O)O)cc3)cc2OC)cc1
not listed: [2] | [9]
inactive: all other assays above

CCCCCCCCCC(C)C=O (stereo unspecified)
not listed: [1]
inactive: all other assays above

CCC1(C)NC(=O)NC1=O (stereo unspecified)
inactive: [9] | [2] | [3]

CC(C)(CO)[C@@H](O)C(=O)NCCC(=O)O
inactive: [1] | [2] | [4] | [7] | [6]

CCCCOC(=O)CCCCCCCC(=O)OCCCC
inactive: [1] | [2] | [7]

O=c1c(O)c(-c2ccc(O)cc2)oc2cc(O)cc(O)c12
inactive: [1] | [2] | [4] | [7] | [6]

CC(CN=Cc1ccccc1O)N=Cc1ccccc1O (stereo unspecified)
inactive: [9] | [2] | [3] | [4] | [7]

— PubChem BioAssay (EPA / NIEHS)
